Laboratory results as given in PubChem BioAssay AID743279 (National Center for Advancing Translational Sciences (NCATS), 2014).
Screen size: about 360,000 compounds; about 17,000 (4.7%) were called active. Roughly 5% stayed inconclusive and do not appear here. The entries come from a sample that favours actives as a whole. A number with no mark means an inactive call. Rule as the data show it: active = activity change below about -50%; inconclusive = mostly about -30% to -49%; inactive = weaker than that.

Assay: qHTS for Inhibitors of Inflammasome Signaling: IL-1-beta AlphaLISA Primary Screen
Conditions: THP-1 LPS/ATP IL-1B secretion, 16 h; at 57.5 µM, hits give low values
Method in brief: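 THP-1 cells pretreated 1 hr with compounds (up to 57.5 uM final), then stimulated with LPS (250 ng/mL final) plus ATP (1.25 mM final); secreted IL-1B measured by AlphaLISA after 16 hr, decreased signal indicating inhibition.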
% is scaled to controls: 0 for no effect and ±100 for the full control effect.

In order of rising activity change:
1. Cc1cc(C)c2cc(C#N)c(N3CCNCC3)nc2c1  -29.2%
2. CCOC(=O)c1c(-c2ccccc2)oc2ccc(OCC(=O)NN)cc12  -28.6%
3. O=C1OC[C@@H]2CCCN2C(=O)[C@H](CC(=O)N(CCO)Cc2ccccc2)C/C=C\CC[C@@H]1Cc1ccc(F)cc1  -27.7%
4. COc1ccc(CCC(=O)Nc2ccc(Cl)c(S(=O)(=O)N3CCOCC3)c2)cc1OC  -24.7%
5. CC(C)Oc1ccc(Oc2ccc(C(F)(F)F)cn2)cc1  -23.6%
6. Cc1sc2ncnc(N3CCC(C(=O)NNC(=O)c4ccc(F)cc4)CC3)c2c1C  -23.3%
7. CN(CC(=O)NCC(c1ccccc1)N1CCCC1)S(=O)(=O)c1ccc(Cl)cc1 (stereo not given)  -22.9%
8. CN1CCN(c2ccc(NC(=O)c3cc(Cl)c4c(c3)OCCO4)cc2)CC1  -19%
9. O=S(=O)(c1ccc(Br)cc1)c1nc(-c2ccccc2)oc1NCc1cccnc1  -18.2%
10. CCCCCCN1CCN(C2CN(Cc3cn(CCCCCC)nn3)S(=O)(=O)C2)CC1 (stereo not given)  -17.7%
11. CCCCn1c(N)c(N(CCC(C)C)C(=O)COC(=O)c2cccnc2OCC)c(=O)[nH]c1=O  -17.5%
12. O=C1CCC/C=C/C[C@@H](CC(=O)N(CCO)Cc2ccccc2)C(=O)NC[C@H](c2ccccc2)O1  -15.8%
13. CCOc1ccc2nc(N3CCCN(C(=O)Nc4ccccc4C)CC3)c(C#N)cc2c1  -14.3%
14. Cn1c(CCN2CCN(c3ccccn3)CC2)nc2cc(NS(=O)(=O)c3ccc(F)cc3)ccc21  -12.9%
15. CC(C)(C)OC(=O)C[C@@H]1C/C=C\C[C@@H](CC(=O)N(CCO)Cc2ccccc2)C(=O)N[C@H](Cc2ccccc2)COC1=O  -12.5%
16. CCC(Sc1nncn1C)C(=O)Nc1nnc(-c2ccc(Cl)cc2)s1 (stereo not given)  -11%
17. Cc1sc2ncnc(N3CCC(C(=O)Nc4ccc(F)cc4Cl)CC3)c2c1C  -10.9%
18. Cc1ccc(-n2cnc3ncnc(-c4ccccc4)c32)cc1  -9.14%
19. CCCCCCSc1ccc(-c2nc3ccc(Cl)cn3c2NCc2ccccc2)cc1  -8.09%
20. CCNC(=O)C1(C)CCCN(Cc2noc(-c3ccccc3OC)n2)C1 (stereo not given)  -5.34%
21. CN(C)CCCOc1ccc(-c2ccc3nccn3c2)cn1  -5.3%
22. Cc1ccc(S(=O)(=O)N2CCCC2C(=O)OCc2nc3sc(C)c(C)c3c(=O)[nH]2)cc1 (stereo not given)  -4.97%
23. CCC(=O)Nc1ccc2c(c1)nc(CCN1CCN(c3ccccn3)CC1)n2C  -3.98%
24. COC(=O)c1c(C)[nH]c(C(=O)/C=C/c2ccc(Cl)cc2)c1C  -3.64%
25. Cc1ccc(-c2nc3ccc(Cl)cn3c2Cc2ccccc2)cc1  -3.47%
26. O=C(O)C1CCCN1c1nc(Cl)ccc1[N+](=O)[O-] (stereo not given)  -1.43%
27. CC(NC(=O)COC(=O)Cn1cc(C(F)(F)F)ccc1=O)c1ccccc1 (stereo not given)  -0.662%
28. CCOC(=O)c1c(-c2ccccc2)oc2cc(Br)c(O)cc12  0%
29. NS(=O)(=O)c1ccc(NC(=O)COC(=O)CCc2c[nH]c3ccccc23)cc1  0%
30. CCOC(=O)c1c(NC(=S)SC)sc(C(=O)N2CCc3ccccc3C2)c1C  1.46%
31. Cc1cc(Br)ccc1NC(=O)c1cnc(N2CCN(c3ccccn3)CC2)c2ccccc12  1.57%
32. CCn1ccnc1CN(C)Cc1nc(-c2ccc3c(c2)OCO3)no1  1.77%
33. CC(=O)N[C@H]1[C@H]([C@H](O)[C@H](O)CO)OC(C(=O)O)=C[C@@H]1O  1.96%
34. O=C(Nc1ccc(Cl)cn1)c1ccc2c(c1)OCCO2  2.51%
35. CCN(CC)c1ccc(NC(=O)CN2CCN(c3ccccn3)CC2)cc1  2.92%
36. Cc1cc(NCc2cccnc2)no1  3.61%
37. O=C(Nc1cc2c3c(c1)CC(=O)N3CCC2)c1ccccc1F  4.9%
38. Fc1ccc(N2N=C(c3cccs3)CC2c2ccco2)c(F)c1 (stereo not given)  5.22%
39. Cc1cc(OCC(=O)Nc2nccs2)c2c(C)c(C)c(=O)oc2c1  6.37%
40. CCOC(=O)c1c(C)nc2c(c1C)c(=O)oc1ccccc12  7%
41. CCNc1nc(Oc2ccc(C(=O)OC)cc2)nc(N2CCOCC2)n1  7.61%
42. Cc1ccc(Cc2c(C)nc3nc(SCC(=O)NCCN4CCOCC4)nn3c2C)cc1  7.76%
43. C[C@H]1CN([C@@H](C)CO)C(=O)CCCn2nncc2CO[C@@H]1CN(C)Cc1ccc(Oc2ccccc2)cc1  8.16%
44. O=C(Nc1ccc(NC(=O)c2ccc3c(c2)OCO3)cc1)c1cccc(Cl)c1  9.41%
45. CCOCCCNC(=O)C(NC(=O)Cc1c[nH]c2ccccc12)c1ccc(OC)cc1 (stereo not given)  10.6%
46. O=C(CSc1ncn[nH]1)Nc1nsc(-c2ccccc2)n1  10.9%
47. O=C(CSc1ncn[nH]1)Nc1ccnc2ccccc12  11%
48. CCN(CC)C(=O)N1CCN(C(=O)c2ccc(C)cn2)CC1  13.6%
49. O=C(c1ccc(Cn2cc([N+](=O)[O-])cn2)o1)N1CCCC1  13.7%
50. CC(=O)Nc1c2c(nn1-c1ccc(C)cc1C)CS(=O)C2 (stereo not given)  13.7%
51. COc1cc2c(cc1OC)CN(CC(=O)Nc1ccc(F)cc1)CC2  14%
52. CCCC/C(C)=N/NC(=O)NC1CCCCC1  14.3%
53. CCCS(=O)(=O)NC(=O)C1(C)CCCN(C(=O)c2ccnc(Cl)c2)C1 (stereo not given)  15.3%
54. CC1(C(=O)O)CCCN(C(=O)/C=C/c2ccccc2)C1 (stereo not given)  17.4%
55. O=C(COC(=O)/C=C/c1ccc(OC(F)F)cc1)NC1CCCCC1  17.5%
56. COC(=O)c1ccc(N2CCOCC2)c(NC(=O)c2ccc3c(c2)OCCO3)c1  18.4%
57. COC(=O)c1ccc(Oc2nc(NC(C)C)nc(SC)n2)cc1  19.1%
58. CCCCCCCN=C(C)c1ccccc1O  19.8%
59. CC1(C(=O)NS(=O)(=O)c2cccc(F)c2)CCN1C(=O)c1cccc2ccccc12 (stereo not given)  21.3%
60. COc1ccccc1C(=O)NCCC(=O)NC1=NCCS1  22%
61. COc1ccc(NC(=O)CN(C)C(=O)c2cc(C)oc2C)cc1  24%
62. CCCCc1ccc(S(=O)(=O)NC(=O)C2(C)CCN2C(=O)c2c(C)noc2C)cc1 (stereo not given)  24.9%
63. Cc1ccn(-c2cccc(-n3ccc(C)n3)n2)n1  25.2%
64. Cc1cc(Br)ccc1NC(=O)c1sc2ncn(CC(=O)N3CCN(c4ccccn4)CC3)c(=O)c2c1C  28.3%
65. O=C(c1cccnc1)N(Cc1ccccc1)C(=O)c1cccnc1  33%
66. Cc1cc(C)n2nc(SCC(=O)NC(=O)NCc3ccco3)nc2n1  34.3%
67. O=C1CCC/C=C\C[C@@H](CC(=O)N(CCO)Cc2ccccc2)C(=O)NCCO1  36.5%
68. O=C(C=CC(=O)Nc1ccc(F)cc1F)Nc1ccc(F)cc1F  36.7%
69. CCOC(=O)C1=C(C)c2ccccc2OC1(C)C(=O)OCC (stereo not given)  41.5%
70. Cc1csc(SCC(=O)Nc2ccc(C)c(S(=O)(=O)N(C)C)c2)n1  42.7%
71. C[C@H]1NS(=O)(=O)c2cc(Cl)ccc2O[C@@H]1c1ccccc1  51.9%
72. C/C(=N/Nc1ccc(Cl)cc1)c1cnnc(-c2ccccc2)n1  58.2%

For `N#Cc1nc(COc2ccc(-c3ccccc3)cc2)oc1NCc1cccnc1`, the activity change was -79.6% (active).
With `C/C(=N\NC(=O)NC1CCCCC1)c1ccc(OC(F)F)cc1OC(F)F` the activity change was -80.5% (active).
For `O=C1NC[C@@H](c2ccccc2)OC(=O)[C@H](Cc2ccc(F)cc2)CC/C=C/C[C@H]1CC(=O)N(CCO)Cc1ccccc1`, the activity change was -57.4% (active).
For `O=C1N[C@@H](c2ccccc2)COC(=O)[C@H](Cc2ccc(F)cc2)C/C=C\C[C@@H]1CC(=O)N(CCO)Cc1ccccc1`, the activity change was -68.1% (active).
In the case of `Cc1ccc(-n2cc(CN(C)Cc3nccn3C)c(-c3cccc(C)c3)n2)cc1`, the activity change is reported as -85.3% (active).
In the case of `COC(=O)c1ccc(Oc2nc(Nc3ccc(F)cc3)nc(N3CCCC3)n2)cc1`, the activity change is reported as -60.2% (active).
With `CCOC(=O)c1c(-c2ccccc2)oc2cc(Br)c(O)c(C=O)c12` the activity change was -98% (active).
In the case of `Cc1nc2nc(SCC(=O)NCc3ccco3)nn2c(C)c1Cc1ccccc1`, the activity change is reported as -78.8% (active).
In the case of `CCOC(=O)c1c(C)[nH]c2c1-c1ccccc1C(=O)C2=O`, the activity change is reported as -53.9% (active).
In the case of `CCC(C)(C)n1nnnc1CN1CCN(c2nc3ccc(C)cc3cc2C#N)CC1`, the activity change is reported as -68.2% (active).
For `O=C(CSc1ncn[nH]1)Nc1ccc(Br)cc1Br`, the activity change was -53.6% (active).
For `CNCC[C@H](Oc1ccc(C(F)(F)F)cc1)c1ccccc1`, the activity change was -68.4% (active).
In the case of `Clc1ccc2nc(CSc3ccccc3)cn2c1`, the activity change is reported as -87.1% (active).
In the case of `CC[C@H]1CN2CCc3cc(OC)c(OC)cc3[C@@H]2C[C@@H]1C[C@H]1NCCc2cc(OC)c(OC)cc21`, the activity change is reported as -106% (active).
With `Cc1[nH]c(=O)c(C(=O)/C=C/c2ccccc2)c2c1CCCC2` the activity change was -98.3% (active).
In the case of `C/C(=N\Nc1ccc(Cl)nn1)c1ccccc1O`, the activity change is reported as -63.2% (active).
For `O=C(Nc1cccc(S(=O)(=O)Nc2ccc(Cl)cc2)c1)c1ccc2c(c1)OCCO2`, the activity change was -81.3% (active).
With `CN1CCN(c2ccc(NC(=O)c3ccc4c(c3)OCCO4)cc2Cl)CC1` the activity change was -72.6% (active).
For `CC(=O)Nc1ccc(C(=O)N(C2=NC(C)CS2)c2ccc(Cl)cc2)cc1` (stereo not given), the activity change was “inactive”.
In the case of `COc1ccccc1C(=O)N(C1=NC(C)CS1)c1ccc(Cl)cc1` (stereo not given), the activity change is reported as -80.7% (active).
In the case of `Cc1nc(N2CCN(c3ccccn3)CC2)c2c(C)c(C(=O)Nc3ccc(F)c(Cl)c3)sc2n1`, the activity change is reported as -58.3% (active).
With `Cc1nc(N2CCC(C)CC2)c2c(C)c(C(=O)Nc3cc(F)ccc3C)sc2n1` the activity change was -93.6% (active).
For `Cc1nc(N2CCN(c3ccccn3)CC2)c2c(C)c(C(=O)Nc3ccc(F)cc3)sc2n1`, the activity change was -76.8% (active).
